Laboratory results: PubChem BioAssay AID1159580 (chemical genetic matrix, 2015)
The whole screen tested about 5,500 compounds, of which about 2,000 (36%) were called active. About 18% were inconclusive and are not listed. Cut-off read from the data, not from the text of the source: active = normalized growth mostly below about 0.91 (no sharp cut-off); inconclusive = no clear call, values can overlap the other calls; inactive = mostly above about 0.92. This is one part of the list.

Assay: chemical genetic growth profiling, strain panel (AID 1159580);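 note: tested at 20 µM; growth read once vehicle control cultures reached saturation at 30 °C; 1 = growth at the plate median or of vehicle wells; lower values mean less growth of the strain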
Settings: growth OD

Measured: normalized growth

C[C@]12C=CC(=O)C=C1CCC1C3C[C@@H](O)[C@](O)(C(=O)CO)[C@@]3(C)C[C@H](O)[C@@]12F (some centres undefined)
inactive: S. cerevisiae deletion strains, locus YJR066W, strain TOR1, active compounds read low 0.952 | S. cerevisiae deletion strains, locus YJR075W, strain HOC1, active compounds read low 1.01 | S. cerevisiae deletion strains, locus YKL009W, strain mrt4, active compounds read low 0.983 | S. cerevisiae deletion strains, locus YKL068W, active compounds read low 0.992 | S. cerevisiae deletion strains, locus YKL085W, strain MDH1 (second series), active compounds read low 0.983 | S. cerevisiae deletion strains, locus YKL085W, strain MDH1, active compounds read low 0.983 | S. cerevisiae deletion strains, locus YKL160W, strain elf1, active compounds read low 0.957 | S. cerevisiae deletion strains, locus YKL190W, strain CNB1, active compounds read low 1 | S. cerevisiae deletion strains, locus YKR001C, strain vps1, active compounds read low 0.944 | S. cerevisiae deletion strains, locus YKR026C, strain gcn3, active compounds read low 0.985 | S. cerevisiae deletion strains, locus YKR091W, strain srl3, active compounds read low 0.985 | S. cerevisiae deletion strains, locus YLL001W, strain dnm1, active compounds read low 1.01 | S. cerevisiae deletion strains, locus YLL026W, active compounds read low 0.964 | S. cerevisiae deletion strains, locus YLL041C, strain sdh2, active compounds read low 0.985 | S. cerevisiae deletion strains, locus YLR027C, strain aat2, active compounds read low 0.998 | S. cerevisiae deletion strains, locus YLR039C, strain RIC1, active compounds read low 1.01 | S. cerevisiae deletion strains, locus YLR058C, strain SHM2, active compounds read low 1.01 | S. cerevisiae deletion strains, locus YLR102C, strain apc9, active compounds read low 0.981 | S. cerevisiae deletion strains, locus YLR113W, strain HOG1, active compounds read low 1.01 | S. cerevisiae deletion strains, locus YLR221C, strain rsa3, active compounds read low 1.01 | S. cerevisiae deletion strains, locus YLR258W, strain gsy2, active compounds read low 0.983 | S. cerevisiae deletion strains, locus YLR262C, strain YPT6 (second series), active compounds read low 0.996 | S. cerevisiae deletion strains, locus YLR262C, strain YPT6, active compounds read low 1.02 | S. cerevisiae deletion strains, locus YLR268W, strain sec22, active compounds read low 0.953 | S. cerevisiae deletion strains, locus YLR320W, strain mms22, active compounds read low 0.98 | S. cerevisiae deletion strains, locus YLR330W, strain CHS5, active compounds read low 1.01 | S. cerevisiae deletion strains, locus YLR342W, strain FKS1 (second series), active compounds read low 1 | S. cerevisiae deletion strains, locus YLR342W, strain FKS1, active compounds read low 0.982 | S. cerevisiae deletion strains, locus YLR357W, strain rsc2, active compounds read low 0.941 | S. cerevisiae deletion strains, locus YLR370C, strain arc18, active compounds read low 0.991 | S. cerevisiae deletion strains, locus YLR371W, strain rom2, active compounds read low 0.987 | S. cerevisiae deletion strains, locus YLR384C, strain iki3, active compounds read low 0.993 | S. cerevisiae deletion strains, locus YLR418C, strain cdc73, active compounds read low 0.968 | S. cerevisiae deletion strains, locus YML016C, strain PPZ1, active compounds read low 1.01 | S. cerevisiae deletion strains, locus YML032C, strain rad52, active compounds read low 0.974 | S. cerevisiae deletion strains, locus YML120C, strain ndi1, active compounds read low 0.99 | S. cerevisiae deletion strains, locus YML124C, strain tub3, active compounds read low 0.981 | S. cerevisiae deletion strains, locus YMR058W, strain fet3, active compounds read low 1.04 | S. cerevisiae deletion strains, locus YMR078C, strain ctf18, active compounds read low 0.989 | S. cerevisiae deletion strains, locus YMR125W, strain sto1, active compounds read low 0.942 | S. cerevisiae deletion strains, locus YMR129W, active compounds read low 0.988 | S. cerevisiae deletion strains, locus YMR205C, strain PFK2, active compounds read low 0.958 | S. cerevisiae deletion strains, locus YMR223W, strain ubp8, active compounds read low 0.991 | S. cerevisiae deletion strains, locus YMR231W, strain pep5, active compounds read low 0.989 | S. cerevisiae deletion strains, locus YMR263W, strain SAP30, active compounds read low 1.01 | S. cerevisiae deletion strains, locus YMR307W, strain GAS1, active compounds read low 0.991 | S. cerevisiae deletion strains, locus YNL067W, strain RPL9B, active compounds read low 1.01 | S. cerevisiae deletion strains, locus YNL071W, strain lat1, active compounds read low 0.983 | S. cerevisiae deletion strains, locus YNL183C, strain NPR1, active compounds read low 0.961 | S. cerevisiae deletion strains, locus YNL209W, strain ssb2, active compounds read low 0.978 | S. cerevisiae deletion strains, locus YNL233W, strain BNI4, active compounds read low 1.01 | S. cerevisiae deletion strains, locus YNL248C, strain rpa49, active compounds read low 0.925 | S. cerevisiae deletion strains, locus YNL250W, strain rad50, active compounds read low 0.985 | S. cerevisiae deletion strains, locus YNL271C, strain bni1, active compounds read low 0.971 | S. cerevisiae deletion strains, locus YNL298W, strain CLA4, active compounds read low 0.98 | S. cerevisiae deletion strains, locus YNL307C, strain MCK1, active compounds read low 0.975 | S. cerevisiae deletion strains, locus YNL322C, strain KRE1 (second series), active compounds read low 0.944 | S. cerevisiae deletion strains, locus YNR049C, strain mso1, active compounds read low 0.985 | S. cerevisiae deletion strains, locus YNR052C, strain pop2, active compounds read low 0.988 | S. cerevisiae deletion strains, locus YOL006C, strain TOP1, active compounds read low 1.06 | S. cerevisiae deletion strains, locus YOL012C, strain htz1 1.1 | S. cerevisiae deletion strains, locus YOL147C, strain pex11, active compounds read low 0.975 | S. cerevisiae deletion strains, locus YOR001W, strain rrp6, active compounds read low 1.02 | S. cerevisiae deletion strains, locus YOR061W, strain CKA2, active compounds read low 1.01 | S. cerevisiae deletion strains, locus YOR069W, strain VPS5, active compounds read low 1.01 | S. cerevisiae deletion strains, locus YOR070C, strain gyp1, active compounds read low 0.979 | S. cerevisiae deletion strains, locus YOR080W, strain dia2, active compounds read low 0.987 | S. cerevisiae deletion strains, locus YOR083W, strain WHI5, active compounds read low 0.901 | S. cerevisiae deletion strains, locus YOR106W, strain vam3, active compounds read low 0.924 | S. cerevisiae deletion strains, locus YOR136W, strain idh2, active compounds read low 0.986 | S. cerevisiae deletion strains, locus YOR144C, strain elg1, active compounds read low 0.985 | S. cerevisiae deletion strains, locus YOR184W, strain ser1, active compounds read low 0.974 | S. cerevisiae deletion strains, locus YOR231W, strain MKK1, active compounds read low 0.983 | S. cerevisiae deletion strains, locus YOR265W, strain rbl2, active compounds read low 0.969 | S. cerevisiae deletion strains, locus YOR270C, strain vph1, active compounds read low 0.988 | S. cerevisiae deletion strains, locus YOR290C, strain snf2, active compounds read low 0.962 | S. cerevisiae deletion strains, locus YOR316C, strain cot1, active compounds read low 0.991 | S. cerevisiae deletion strains, locus YPL051W, strain arl3, active compounds read low 0.967 | S. cerevisiae deletion strains, locus YPL078C, strain atp4, active compounds read low 0.961 | S. cerevisiae deletion strains, locus YPL106C, strain sse1, active compounds read low 0.976 | S. cerevisiae deletion strains, locus YPL240C, strain hsp82, active compounds read low 0.986 | S. cerevisiae deletion strains, locus YPL241C, strain CIN2, active compounds read low 1.01 | S. cerevisiae deletion strains, locus YPL256C, strain CLN2, active compounds read low 0.973 | S. cerevisiae deletion strains, locus YPR119W, strain clb2, active compounds read low 0.99 | S. cerevisiae deletion strains, locus YPR141C, strain kar3, active compounds read low 0.993 | S. cerevisiae deletion strains, locus YPR163C, strain tif3, active compounds read low 0.973 | S. cerevisiae deletion strains, locus YPR167C, strain met16, active compounds read low 0.979 | S. cerevisiae deletion strains, strain wtn01, active compounds read low 0.969 | S. cerevisiae strains, strain wild type, active compounds read low 1.01
